Experimental data from PubChem BioAssay (Tox21).
Results filed as inconclusive are left out. A number with no mark means an inactive call. Calls come from the whole dose curve; as a rule, active = well fitted cell-killing curve with a large enough effect in the repeat runs; inconclusive = weak or mixed curves, or effect the other way; inactive = flat fitted curve, though single readings scatter.

Assay: qHTS assay to identify small molecule agonists of the sonic hedgehog signaling (Shh) pathway - cell viability counter screen (AID 1259366); note: nearly all actives have a fitted effect of over 50% in size
Details: NIH/3T3 Gli1-Luc viability, CellTiter-Fluor, 24 h; series mostly up to 92.4 µM; viability change, negative = cytotoxic: at the top concentration
Source text: National Center for Advancing Translational Sciences [NCATS]
NIH Chemical Genomics Center [NCGC]
U.S. Environmental Protection Agency [EPA]
National Institutes of Environmental Health Sciences [NIEHS]
National Toxicology Program [NTP]
U.S. Food and Drug Administration [FDA]
The sonic hedgehog (Shh) pathway is essential for normal embryonic development. Dysregulation of the Shh pathway can cause severe developmental defects in organs. Therefore chemicals that interfere with the pathway are potential developmental toxicants. A cell line designated 3T3Gli1-Luc (DMB/OARSA/CFSAN/FDA, Laurel, MD), a NIH/3T3 derived clone containing stably integrated Gli1-Luc reporter is used to detect chemical interference of the Shh pathway, by changes in the expression of the firefly Luc gene under the control of the Gli1 transcriptional response element. This cell line was used to screen Tox21 libraries for identifying and prioritizing the potential developmental toxicants that interfere Shh pathway. The cytotoxicity of the compounds was tested in parallel by measuring the cell viability using CellTiter-Fluor assay system (Promega, Madison, WI) in the same wells.
Tox21 Assay Protocol Summary:
3T3 Gli1-Luc cells were dispensed at 2,000 per well in 5uL of culture medium into white solid bottom 1536-well plates (Greiner Bio-One, Monroe, NC) using a Multidrop Combi (Thermo Scientific, Waltham, MA) dispenser. The assay plates were incubated at 37 C and 5% CO2 for 4hr, and then 23nL of compounds dissolved in DMSO and positive control were transferred using a Pintool station (Wako, San Diego, CA). The assay plates were incubated at 37C and 5% CO2 for 24hr. For viability read, after 23hr of compound treatment, 1uL of CellTiter-Fluor reagent (Promega Corporation, Madison, WI) was added to each well of the assay plates using Flying Reagent Dispenser (FRD, Aurora Discovery, San Diego, CA) and incubated the assay plates at 37C for 1hr. The fluorescence signal was quantified using a ViewLux plate reader (Perkin Elmer, Shelton, CT).
% is set by controls: 0 for no effect and ±100 for the full control effect.

Row | Structure (SMILES) | viability change, negative = cytotoxic
1 | CC(=O)c1ccc2ccc3ccccc3c2c1 | 2.96%
2 | NC(=O)CC[C@@H](N)C(=O)O | 3.51% [at 42.5 µM]
3 | CCO/C=C1\N=C(c2ccccc2)OC1=O | -5.72%
4 | C[n+]1ccccc1/C=N/O | 3.55% [at 42.5 µM]
5 | Cc1cc(=O)oc2cc(O[C@@H]3SC[C@@H](O)[C@H](O)[C@H]3O)ccc12 | 5.78% [at 42.5 µM]
6 | CCCCNCC | 0.521%
7 | CC(C)(C)C(=O)CCc1ccc(Cl)cc1 | 4.72%
8 | CN(C)CCc1c[nH]c2ccc(C[C@H]3COC(=O)N3)cc12 | 0.198% [at 42.5 µM]
9 | CC1(C)C(=O)C(C)(C)C1=O | -3.16%
10 | Cc1ccc(O)c(C(=O)c2ccccc2)c1 | -10.7%
11 | Cc1cc(C)c(C)c(C)c1 | 0.778%
12 | c1coc(Cn2cccc2)c1 | 0.76%
13 | O=C(c1ccccc1)c1cccc(O)c1 | 1.19%
14 | CCCCCCCCCCCCCCBr | 1.05%
15 | C=CC(=O)OCCOCCOCC | -6.41%
16 | CC(=O)OCC(=O)[C@@]1(O)CC[C@H]2[C@@H]3CCC4=CC(=O)C=C[C@]4(C)[C@H]3[C@@H](O)C[C@@]21C | 14.5% [at 42.5 µM]
17 | Cc1nc2ccc(Cl)cc2[nH]1 | -4.57%
18 | CC(C)C[P+](C)(CC(C)C)CC(C)C | 19.7%
19 | CCc1ccc(CC)cc1 | 8.5%
20 | c1cc2ccc3ccc4ccc5cccc6c(c1)c2c3c4c56 | 2.39% [at 3.27 µM]

Row | Structure (SMILES) | viability change, negative = cytotoxic
21 | COc1cc(OC)cc(OC)c1 | 4.97% [at 42.5 µM]
22 | COC(=O)/C=C(\C)CCC=C(C)C | 0.0434%
23 | O=C(O)Cc1ccccc1Oc1ccc(Cl)cc1Cl | 2.57% [at 42.5 µM]
24 | CCOC(=O)COc1ccc2c(C)c(CCN(CC)CC)c(=O)oc2c1Cl | -0.361% [at 42.5 µM]
25 | C=CCON/C(CCC)=C1\C(=O)CC(C)(C)C(C(=O)OC)=C1O | -4.82%
26 | CC(C)(C)c1ccc(C(=O)CCCCl)cc1 | 2.06% [at 42.5 µM]
27 | CCC(C)(C)C | 0.146%
28 | N#CC1(N)CCCCC1 | 1.99%
29 | CCCCN1C(=O)c2ccccc2C1=O | -3.12%
30 | CC(C)(C)NCC(O)COc1cccc2c1CCC(=O)N2 (stereo not given) | -0.451% [at 42.5 µM]
31 | C=CC(=O)CC | 3.6%
32 | CC(=O)c1c(C)cc(C(C)(C)C)cc1C | -4.87%
33 | CC(CC(=O)Cl)CC(C)(C)C (stereo not given) | -1.64%
34 | Clc1cc(Cl)c(Cl)c(Cl)c1Cl | -3.56%
35 | CCCCOCCCC | 1.91%
36 | COc1cc(NS(=O)(=O)c2ccc(N)cc2)ncn1 | 2.55% [at 42.5 µM]
37 | CCCCCCC(O)CO (stereo not given) | -3.28%
38 | C=C(C)C(=O)OCCCC | 0.476%
39 | CC(C)OC(=O)C(C(=O)OC(C)C)=C1SC=CS1 | 1.69% [at 42.5 µM]
40 | C=CCOC(=O)CCCCCCCC | -1.92%
